AC50 and activity, negative = inhibition data for 68 compounds are collected here from PubChem BioAssay AID1851 (National Center for Advancing Translational Sciences (NCATS), 2009).

Among all 16,000 compounds or so, about 5,700 (36%) were called active. About 24% were inconclusive and are not listed. Calls follow the shape of the dose curve; as a rule, active = well fitted curve in the direction sought with a large enough effect; inconclusive = small, poorly fitted or top-dose-only effect, or effect the other way; inactive = no such curve, though single readings can be large or run the other way. The list shows a part of the results.
% is scaled to controls: 0 for no effect and ±100 for the full control effect.

For this experiment, the target named is Cytochrome P450 1A2 (Homo sapiens) (UniProt P05177). Briefly: Cytochrome panel assay with activity outcomes. As to conditions: recombinant CYP, pro-luciferin dealkylation, luminescence, p450-cyp1a2; series mostly up to 57.1 µM.
Chain of Cytochrome P450 1A2 (Homo sapiens) (P05177 whole entry, looked up): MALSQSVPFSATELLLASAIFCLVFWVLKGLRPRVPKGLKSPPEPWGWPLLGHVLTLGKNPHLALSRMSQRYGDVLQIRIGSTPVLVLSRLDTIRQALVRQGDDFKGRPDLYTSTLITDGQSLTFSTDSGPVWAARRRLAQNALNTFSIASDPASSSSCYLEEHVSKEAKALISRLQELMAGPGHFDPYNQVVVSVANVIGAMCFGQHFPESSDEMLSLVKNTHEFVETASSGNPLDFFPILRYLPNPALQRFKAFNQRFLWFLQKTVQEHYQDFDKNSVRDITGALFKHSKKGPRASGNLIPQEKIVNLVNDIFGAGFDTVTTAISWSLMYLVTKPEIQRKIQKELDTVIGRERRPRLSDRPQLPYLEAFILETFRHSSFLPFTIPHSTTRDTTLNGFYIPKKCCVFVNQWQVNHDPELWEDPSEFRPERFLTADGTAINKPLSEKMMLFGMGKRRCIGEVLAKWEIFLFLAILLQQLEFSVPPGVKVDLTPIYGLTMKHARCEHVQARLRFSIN
Take `CCn1nc(C(=O)Nc2ccccc2C)c(Cl)c1Cl`: the AC50 was 1.26 µM (active). For the compound `O=C(c1cnccn1)N1CCC2(CC1)CN(Cc1cc(C(F)(F)F)cc(C(F)(F)F)c1)C2`, the AC50 entry is “inactive”. Take `Cn1c[n+](C)cc1/C=N/O`: the AC50 entry was “inactive”. For the compound `O=C(CCNS(=O)(=O)c1ccc2c(c1)CCC(=O)N2)NCc1ccc2c(c1)OCO2`, the AC50 result was “inactive”.

`O=C(CSc1nccn1-c1ccccc1)c1ccc(Cl)cc1`: the AC50 is 0.891 µM (active). Still for that read-out and setting: for `O=C(CC1C(=O)NCCN1C(=S)Nc1ccccc1)Nc1ccc2c(c1)OCCO2` (stereo not drawn) the value was “inactive”. On the same count and under the same terms, for `O=C1CSC(c2ccccn2)N1c1ccc(Cl)c(Cl)c1` (stereo not drawn) the value was 10 µM (active).

For `CC1(C)CC(=O)C2=C(C1)Oc1nc3ccccc3cc1C2C(C#N)C#N` (stereo not drawn), the AC50 is 22.4 µM (active). On the same count and under the same terms, for `COC(=O)[C@@]1(Cc2ccccc2)[C@H]2c3cc(C(=O)N4CCCC4)n(Cc4cc(F)cc5c4OCOC5)c3C[C@H]2CN1C(=O)c1ccccc1` the value was “inactive”. Take `COc1ccc(S(=O)(=O)N2CCC(N3CCCCC3)CC2)cc1`: the AC50 entry is “inactive”.

Regarding `CCOc1cccc2cc(C(N)=O)c(=NCc3ccccc3)oc12`, the AC50 is 2.24 µM (active). Take `CN(C)CCCN1c2ccc3ccccc3c2Sc2cccc(Cl)c21`: the AC50 was 1 µM (active).

For the compound `CCC(=O)N1CCN(C(=O)c2ccccc2)CC1`, the AC50 entry was “inactive”. As to `CCCCN(CC)C(=O)Cc1ccccc1OC`, the AC50 was 14.1 µM (active). Regarding `COCCn1c(=O)c(-c2cc(F)cc(F)c2)nc2cnc(Oc3cccc(Cl)c3)nc21`, the half-maximal activity concentration (AC50) was 5.01 µM (active). For `CCN(CC)CCNC(=O)c1cc(S(C)(=O)=O)ccc1OC`, the AC50 entry was “inactive”. As for `C/C(=N\NC(=S)Nc1cccc(C)c1)c1ccccc1`, the concentration at half-maximal activity (AC50) is 0.891 µM (active). In the case of `O=C(N/N=C1/C[C@@H](O)[C@@H](O)[C@@H]2[C@@H]3C(=O)N(Cc4ccccc4)C(=O)[C@H]3CC[C@H]12)OCc1ccccc1`, the activity, negative = inhibition was -7.17% [at 11.4 µM] (inactive). On to `O=C(O)c1ccccc1C(=O)NCc1ccc(F)cc1`, for which the AC50 is 5.01 µM (active). In the case of `CCNc1ncc2nc(-c3cc(F)cc(F)c3)c(=O)n(C)c2n1`, the AC50 was 2 µM (active).

On to `C[C@@H]1CCC[C@H](C)N1`, for which the AC50 result is “inactive”. In the case of `NNC(=O)[C@@H](O)[C@H](O)[C@H](O)CO`, the activity, negative = inhibition was -0.774% [at 11.4 µM] (inactive). On to `COc1ccc([C@@H](Nc2ncccn2)c2cc3c(cc2O)OCO3)cc1`, for which the activity, negative = inhibition is -14.3% [at 2.29 µM] (inactive).

Take `CN(C)N1C(N)=C(C#N)C(c2cccnc2)C2=C1CC(C)(C)CC2=O` (stereo not drawn): the AC50 entry is “inactive”.

Consider `O=C(Nc1ccccc1)N1CCC2(CC1)CCN(C(=O)c1cnccn1)CC2`, for which the AC50 entry was “inactive”. For the compound `Cc1cc(C(C)(C)C)c(OCCCN2CCOCC2)c(C(C)(C)C)c1`, the activity, negative = inhibition is -17.7% [at 2.29 µM] (inactive). In the case of `O=C(N/C(=C/c1ccc(Br)cc1)c1nc2ccccc2[nH]1)c1ccco1`, the AC50 was 7.08 µM (active).

Consider `CC(C)=NOCc1ccc(-c2cn([C@@H]3COC[C@@H]3O)nn2)cc1`, for which the activity, negative = inhibition is -5.29% [at 11.4 µM] (inactive).

Regarding `Cc1c(C=O)c2ccccn2c1C(=O)c1ccncc1`, the AC50 is 1.12 µM (active). Take `CC(=O)OCC(=O)[C@@]1(O)[C@H](C)C[C@@H]2[C@H]3CCC4=CC(=O)C=C[C@]4(C)[C@]3(F)[C@@H](O)C[C@@]21C`: the AC50 result was “inactive”. For the compound `CCNS(=O)(=O)c1ccc(NS(C)(=O)=O)cc1`, the AC50 result was “inactive”. On the same count and under the same terms, with `c1ccc(CNc2ncncc2-c2ccoc2)cc1` the figure was 5.01 µM (active); with `COc1cccc(N(C(=O)Cn2nnc(-c3ccc(C)cc3)n2)C(C(=O)NC(C)(C)C)c2c[nH]c3ccccc23)c1` (stereo not drawn), “inactive”; with `CCOc1ccc(Cl)cc1CNCCNCCO`, 15.8 µM (active). As for `COc1ccc(C(=O)/C=C2/c3ccccc3CC(C)(C)N2C)cc1`, the concentration at half-maximal activity (AC50) is 15.8 µM (active). In the case of `O=C(NC1CCCC1)C(c1ccc(F)cc1)N(Cc1ccc(F)cc1)C(=O)c1ccn[nH]1` (stereo not drawn), the AC50 entry is “inactive”. Consider `Cc1ccc(C(=O)NC(=S)Nc2ccc3c(c2)OCCO3)c(C)c1`, for which the AC50 is 7.08 µM (active).

Regarding `COc1ccccc1C(=O)NC(=S)N1CCCc2ccccc21`, the AC50 is 2.24 µM (active).

Turning to `CCCCNCCOCCSc1ccc(Cl)cc1`, the AC50 is 12.6 µM (active). In the case of `COc1ccc([C@H](O)c2ccccn2)cc1`, the activity, negative = inhibition is -16% [at 11.4 µM] (inactive). Regarding `COc1ccc(NC(=O)c2ccc(-c3ccc(-c4noc(C)n4)cc3C)cc2)cc1N1CCN(C)CC1`, the AC50 entry was “inactive”. As for `Cc1cnc(CNc2cc(-c3ccccc3C)ncn2)cn1`, the concentration at half-maximal activity (AC50) is 12.6 µM (active). For `c1ccc(-c2ccc3c(c2)c2c4n3CCN=C4CCC2)cc1`, the AC50 is 2.82 µM (active). On the same count and under the same terms, for `CCn1c(SCc2ccc(C)cc2)nnc1-c1nn(-c2ccccc2)ccc1=O` the value was “inactive”. Turning to `COc1ccc(C(Cl)=C(c2ccc(OC)cc2)c2ccc(OC)cc2)cc1`, the AC50 entry is “inactive”. `Cc1ccccc1NC(=O)c1cccc2nc3ccccc3nc12`: the AC50 was 2 µM (active). Turning to `N=c1n(CCN2CCOCC2)c2ccccc2n1CC(=O)c1ccc(Cl)c(Cl)c1`, the AC50 was 1.26 µM (active). The same measure, in the same setting: with `COc1ccc(N(C(=O)Cn2nnc3ccccc32)C2(C(=O)NC3CCCC3)CCCCC2)cc1` the entry was “inactive”; with `O=C1c2cccc3cccc(c23)C(=O)N1CC1CCN(CC(O)COc2ccc3ccccc3c2)CC1` (stereo not drawn), 0.562 µM (active); with `CCOC(=O)N1CCC(NC(=O)CSCc2cnn(-c3ccccc3)c2-n2cccc2)CC1`, “inactive”. On to `O=C(O)CCCC[C@H]1CCSS1`, for which the AC50 entry was “inactive”. Regarding `CC(=O)N(C[C@@H](O)CO)c1c(I)c(C(=O)NC[C@@H](O)CO)c(I)c(C(=O)NC[C@@H](O)CO)c1I`, the AC50 result was “inactive”. As for `CCCCCCCCCCCCCCC/C=C\[C@H](O)[C@@H](NC(=O)CCCCCCCCCCCCC)OC` (tested in a mixture with another compound), the AC50 result was “inactive”. Still for that read-out and setting: with `CSC1=N/C(=C\c2ccc3c(c2)OCO3)C(=O)S1` the figure was 1 µM (active); with `CCCc1nnc(SCC(=O)N2CCCCC2)n1CCCOC`, “inactive”.

In the case of `FC(F)(F)c1ccccc1-c1ccc2ncnc(NC3CC3)c2c1`, the concentration at half-maximal activity (AC50) was 0.316 µM (active). With `N/C(=N\OC(=O)Cc1ccc(Cl)cc1)c1cccnc1`, the AC50 was 11.2 µM (active). Take `CCCC/C=C/C(NC(=O)Oc1cccc(C(F)(F)F)c1)c1ccccc1` (stereo not drawn): the AC50 is 2.51 µM (active). Take `Cc1c(NC(=S)N/N=C/c2ccc(O)cc2)c(=O)n(-c2ccccc2)n1C`: the AC50 result was “inactive”.

In the case of `COc1cccc2c1C(=O)c1c(O)c3c(c(O)c1C2=O)C[C@](O)(C(=O)CO)C[C@H]3O[C@@H]1C[C@H](N)[C@H](O)[C@H](C)O1`, the AC50 result is “inactive”. For `COc1ccc(/C=N/NC(=O)c2ccn[nH]2)cc1COc1ccc(F)cc1`, the AC50 was 8.91 µM (active).

For the compound `Cc1nnc(-c2cccc(Br)c2)c2cn(-c3ccccc3Cl)nc12`, the AC50 was 1.58 µM (active). Consider `CC1=NN(c2ccccc2)C(=O)C1`, for which the AC50 is 12.6 µM (active). On to `COc1ccc([N+](=O)[O-])cc1NC(=O)CC(C)c1ccccc1` (stereo not drawn), for which the AC50 was 5.01 µM (active). As for `CN(C)CC(O)COc1ccc(C(C)(C)c2ccc(OCC(O)CN(C)C)cc2)cc1` (stereo not drawn), the AC50 result is “inactive”. Take `C/C(=N\NC(=O)c1[nH]c2c([N+](=O)[O-])cc(C)cc2c1-c1ccccc1)c1cccnc1`: the AC50 is 1.26 µM (active). `COC(=O)N1CCC[C@@]2(CCN(c3ccccn3)C2)C1`: the AC50 was 15.8 µM (active). As to `NC(=O)CN1CCOCCOCCOCCOCCOCC1`, the AC50 result is “inactive”.
